{"source": "PubChem BioAssay (NCI)", "note": "The panel holds about 83,000 compounds, 20% with a hit somewhere; the sample as a whole holds those more often.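 Compound tested at a single concentration for 48 hours in 96-well plates; a percent growth value below 10 was scored as active.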 Unmarked numbers belong to inactive results. Activity calls are given as the source filed them."}
{"test_system": "HL-60(TB) leukemia", "assay": "NCI-60 one-dose screen, 48 h (100 = growth as untreated, 0 = no growth, -100 = all killed)", "conditions": "10 µM unless noted"}
{"smiles": "Clc1ccc(-c2csc(Nc3cccc(Nc4csc(-c5ccc(Cl)cc5)n4)c3)n2)cc1", "growth": "96.1%"}
{"smiles": "Clc1cccc(/C=N/Nc2nc(N/N=C/c3cccc(Cl)c3)nc(N3CCOCC3)n2)c1", "growth": "-9.74% (active)"}
{"smiles": "CN1CCN(Cc2ccc(NC(=O)c3cncc(C#Cc4cnc5ccc(O[C@@H]6CCOC6)nn45)c3)cc2C(F)(F)F)CC1", "growth": "-48.8% (active)"}
{"smiles": "NC(=O)c1ncn2c(=O)n(CCF)nnc12", "growth": "29.6%"}
{"smiles": "Clc1ccc2c(NCCCN3CCOCC3)c3oc4ccc(Cl)cc4c3nc2c1", "growth": "67.7%"}
{"smiles": "NS(=O)(=O)c1nnc(/N=C/c2c(O)[nH]c3ccccc23)s1", "growth": "123%"}
{"smiles": "Cc1cc(C)cc(NC2=C(Cl)C(=O)c3nc(C)ccc3C2=O)c1", "growth": "34.5%"}
{"smiles": "O=C(CN1CCN(c2cc(=O)[nH]c3ccc(F)cc23)CC1)Nc1ccc(Cl)cc1", "growth": "87.6%"}
{"smiles": "CC(C)(C)OC(=O)NCc1ccc(CNc2c([N+](=O)[O-])cnc3ccccc23)cc1", "growth": "49.1%"}
{"smiles": "CCOc1ccc2nc(NC(=O)c3ccc(C(F)(F)F)cc3)sc2c1", "growth": "93.9%"}
{"smiles": "O=C(CSc1nnc(-c2ccc(Cl)cc2)n1-c1ccccc1)Nc1cccc(F)c1", "growth": "71.7%"}
{"smiles": "CCN(CC)Cc1c(-c2cccc(OC(F)(F)F)c2)[nH]c2ccc(N3CCCC3)cc2c1=O", "growth": "72.9%"}
{"smiles": "Cn1cc(-c2nnc(N)nc2-c2c[nH]c3ccc(F)cc23)c2cc(F)ccc21", "growth": "61.7%"}
{"smiles": "C#CCOc1ccc(/C=N/Nc2nc(-c3cc(Cl)ccc3Cl)cs2)cc1", "growth": "91%"}
{"smiles": "CS(=O)(=O)Nc1cc(-c2ccc3ncc(C#N)c(NCc4ccccc4F)c3c2)cnc1Cl", "growth": "5.25% (active)"}
{"smiles": "COc1cc2oc(-c3cccc(NC(=O)c4cc(N)ccc4Cl)c3)cc(=O)c2c(OC)c1OC", "growth": "99.7%"}
{"smiles": "O=C(O)c1ccc(-n2cc(CNc3ccc(F)cc3)c(-c3ccc(C(F)(F)F)cc3)n2)cc1", "growth": "87.1%"}
{"smiles": "CCCC(=O)NC(c1ccc2c(c1)OC(F)(F)O2)c1cc(C)c2cccnc2c1O", "note": "(stereo not given)", "growth": "-4.8% (active)"}
{"smiles": "COc1ccc(/C=C2\\SC(=Nc3cc(C)on3)NC2=O)cc1", "growth": "94.6%"}
{"smiles": "O=C(Nc1ccc(N=Cc2c(O)[nH]c3ccccc23)cc1)Nc1ccc(S(=O)(=O)Nc2ncccn2)cc1", "growth": "117%"}
{"smiles": "COc1ccc(-c2ccc3c4c(cccc24)C(=O)N(N2C(=O)c4cccc5cccc(c45)C2=O)C3=O)cc1", "growth": "103%"}
{"smiles": "COc1cc(C2=NN(C(C)=O)C(c3ccc(N4CCOCC4)cc3)C2)cc(OC)c1OC", "note": "(stereo not given)", "growth": "105%"}
{"smiles": "O=C(NNc1nc2cc(F)c(F)cc2n2c(CN3CC4CNCC4C3)ccc12)c1ncccn1", "note": "(stereo not given)", "growth": "-30.7% (active)"}
{"smiles": "CCN(CC)c1ccc(C=O)c(OCc2cn(CC(=O)Nc3ccc(Cl)cc3)nn2)c1", "growth": "69.7%"}
{"smiles": "O=C(O)CCCCCN1C(=O)/C(=C/c2ccc(O)c(O)c2)SC1=S", "growth": "101%"}
{"smiles": "c1ccc(C(c2nc3ncncc3[nH]2)N2CSc3nc4ncncc4n3C2)cc1", "note": "(stereo not given)", "growth": "39.8%"}
{"smiles": "COc1ccc([C@@H]2C(=O)N(c3cc(OC)c(OC)c(OC)c3)[C@H]2c2ccc(OC)c(O)c2)cc1", "growth": "2.64% (active)"}
{"smiles": "O=C1Nc2ccccc2Oc2ccc(S(=O)(=O)CC3CO3)cc21", "note": "(stereo not given)", "growth": "0.252% (active)"}
{"smiles": "CCC(CC)N1C(=O)/C(=c2\\sc3n(c2=O)C2C(NN=3)N(CC)C(=O)N2CC)c2ccccc21", "note": "(stereo not given)", "growth": "-17.8% (active)"}
{"smiles": "Cc1ccc(NC(=O)c2cc(/C=C/C(=O)NO)cc(C(F)(F)F)c2)cc1Nc1nccc(-c2cccnc2)n1", "growth": "0.414% (active)"}
{"smiles": "COc1cc(-c2nnc(SCc3ccc(O)c4ncccc34)n2-c2ccccc2)cc(OC)c1OC", "growth": "-17.8% (active)"}
{"smiles": "N#Cc1c(Nc2ccccc2)nn2c(-c3ccc([N+](=O)[O-])cc3)ccnc12", "growth": "93.9%"}
{"smiles": "C#Cc1nc(C(=O)NCCC(=O)Nc2ccc(NC(=O)c3ccc(/C=C/C(=O)c4nccn4C)cc3)cc2)cs1", "growth": "12.2%"}
{"smiles": "O=c1[nH]c2ccccc2cc1CSc1ccccc1Nc1nccc(-c2ccc(C(F)(F)F)cc2)n1", "growth": "90%"}
{"smiles": "N#Cc1c(-c2ccc(Cl)cc2)nc(SCc2ccccc2)nc1N1CCNCC1", "growth": "1.3% (active)"}
{"smiles": "CCN(CC)c1ccc(NC2=C(Cl)C(=O)c3nc(C)ccc3C2=O)cc1", "growth": "-34.6% (active)"}
{"smiles": "COc1cccc(/C=C/C(=O)c2ccc(NC(=O)COc3cccc4cccnc34)cc2)c1", "growth": "80.5%"}
{"smiles": "C=C(C=O)[C@@H]1CC[C@]2(C)[C@H](C(=O)C=C3[C@H]4C[C@](C)(C(=O)OC)CC[C@]4(C)CC[C@]32C)[C@@]1(C)CCC#N", "growth": "-27.3% (active)"}
{"smiles": "CN1CCN(CCNc2nc(-c3cccc(NS(=O)(=O)c4cccc5c(N(C)C)cccc45)c3)cs2)CC1", "growth": "45%"}
{"smiles": "NC(N)=Nc1ccc(Oc2cccc(NC(N)=Nc3ccc(Br)cc3)c2)cn1", "growth": "64.8%"}
